Inconclusive results are not listed. Values without a mark were called inactive. Activity calls are given as the source filed them. Calls follow the shape of the dose curve; as a rule, active = well fitted inhibition curve with a large enough effect; inconclusive = small, poorly fitted or top-dose-only effect, or effect the other way; inactive = no such curve, though single readings can be large or run the other way.
assay: Quantitative high throughput screen for delayed death inhibitors of the malarial parasite plastid, 96 hour incubation (AID 488745); settings: Plasmodium falciparum growth; series mostly up to 28.7 µM; activity change, negative = inhibition: at the top concentration; also: nearly all actives have a fitted effect of over 70% in size
Text: NIH Molecular Libraries Probe Production Network [MLPCN]
NIH Chemical Genomics Center [NCGC]
Assay Provider: David Fidock and Eric Ekland, Columbia University
The goal of this screen is to discover new antimalarial compounds that act by inhibiting the development of the apicoplast in the malarial parasite Plasmodium falciparum. The biochemical processes that make this organelle essential for erythrocytic stage parasites are not well understood. However, antibiotics such as azithromycin and tetracycline, which target the apicoplast translational machinery, have a potent antimalarial effect.
We have developed a cell-based assay that measures parasite growth based on the expression of an integrated copy of a firefly luciferase reporter. To detect small molecules that cause this 'delayed death' phenotype, erythrocytes infected with the luciferase-expressing parasites were incubated with compounds for either one or two generations, corresponding to 48 and 96 hours, respectively. Compounds that inhibit parasite growth in the second generation, but not the first, should be enriched in antimalarials that target the apicoplast. Growth inhibition is detected by a decrease in luciferase activity
Four microliters of culture medium (RPMI 1640 with 0.5% w/v Albumax (GIBCO), 24 mM sodium bicarbonate and 10 ug/mL gentamycin) were dispensed by a Multi-drop Combi into white solid 1536-well plates (Grenier) and 23 nL compound was added by a pin tool. Four microliters of infected erythrocytes (2% hematocrit, 0.1% parasitemia final concentration) in culture medium were dispensed and the plates incubated for 96 hours at 37 C in 5% CO2. Two microliters of luciferase detection reagent was added and luminescence was detected by a ViewLux (PerkinElmer) reader
% is scaled to controls: 0 for no effect and ±100 for the full control effect; potency is read from the fitted curve at half-maximal effect.

Compound | activity change, negative = inhibition [%] | Potency
COC(=O)C(C)(N)Cc1ccc(O)cc1 (stereo not given) | 0.455 | –
C#CCn1c(=O)c2c(ncn2C)n(C)c1=O | 9.23 | –
CC1CNCCN1S(=O)(=O)c1cccc2cnccc12 (stereo not given) | -13.2 | –
Cc1cccc(C)c1OCC(N)C(C)C (stereo not given) | -2.79 | –
C#CC(N)CCC(=O)O (stereo not given) | -2.92 | –
O=C(O)c1cccnc1C(=O)O | -14 | –
COc1cc(N)c(Cl)cc1C(=O)OCCN1CCCCC1 | 5.71 | –
CC(C)NCC(O)COc1ccc(CC(N)=O)cc1 (stereo not given) | 0.534 | –
O=C1C2C=CC=CC2=NC(=S)N1CCN1CCC(=C(c2ccc(F)cc2)c2ccc(F)cc2)CC1 (stereo not given) | -0.437 | –
O[Si](CCCN1CCCCC1)(c1ccc(F)cc1)C1CCCCC1 (stereo not given) | – | 0.117 µM (active)
CCCCCCCCCCC/C=C\C(C)(C)/C=C\CCCC(=O)O | 0.423 | –
N[C@@H](Cc1ccc(O)c(I)c1)C(=O)O | 9.98 | –
COc1cc(/C=C(\C#N)C(=O)c2ccc(O)c(O)c2)cc(I)c1O | -8.2 | –
O=C(O)C1=CCCNC1 | 18.8 | –
CCCCCCCC/C=C\CCCCCCCC(=O)NCCc1ccc(O)c(O)c1 | – | 14.7 µM (active)
NC1(C(=O)O)CCCCC1 | 6.5 | –
O=C(O)C1CCNCC1 | 1.47 | –
Nn1nnc2ccccc21 | -11.2 | –
[N-]=[N+]=Nc1ccc(C(=O)CSC[C@H](NC(=O)CC[C@H](N)C(=O)O)C(=O)NCC(=O)O)cc1 | -5.4 | –
CO/N=C(\C(=O)N[C@@H]1C(=O)N2C(C(=O)O)=C(CSc3nc(=O)c(O)nn3C)CSC12)c1csc(N)n1 (stereo not given in full) | 13.5 | –

Compound | activity change, negative = inhibition [%] | Potency
O=C(O)c1ccccc1Nc1cccc(OCc2ccc3ccccc3n2)c1 | 6.56 | –
N[C@H]1CONC1=O | -2.09 | –
Oc1cc(O)c2c(c1)O[C@H](c1ccc(O)c(O)c1)[C@@H](O)C2 | 28.1 | –
CN(C)C(=O)/N=N/C(=O)N(C)C | -3.29 | –
COCc1nc2c([nH]1)c(=O)n(C)c(=O)n2CC(C)C | -1.9 | –
Nc1ncnc2c1ncn2C1CCCC1 | -13.1 | –
CN(C)S(=O)(=O)c1ccc2c(c1)/C(=C/c1cc3c([nH]1)CCCC3)C(=O)N2 | – | 3.7 µM (active)
Nc1ncnc2c1ncn2C1CCCO1 (stereo not given) | -23.7 | –
CN(C)CCC(c1ccc(Br)cc1)c1ccccn1 (stereo not given) | 11.9 | –
CCSC(=N)N | -1.66 | –
NC(=O)c1cc[n+](CC2=C(C(=O)O)N3C(=O)[C@@H](NC(=O)[C@@H](c4ccccc4)S(=O)(=O)[O-])[C@H]3SC2)cc1 | 3.34 | –
COC(=O)C(N)Cc1ccc(Cl)cc1 (stereo not given) | -4.55 | –
O=c1oc(Cl)c(Cl)c2ccccc12 | -9.54 | –
NCC(O)(CS(=O)(=O)O)c1ccc(Cl)cc1 (stereo not given) | -26.4 | –
Cc1cccc(C(=O)NCN2CCN(c3ccccc3C#N)CC2)c1 | 28.6 | –
CCC(=O)N1CCN(C(=O)c2ccccc2)CC1 | 5.59 | –
Nc1ccc2c3c(cccc13)C(=O)NC2=O | 1.12 | –
CC(=O)[C@H]1CCC2C3CC=C4C[C@@H](OS(=O)(=O)O)CC[C@]4(C)C3CC[C@@]21C (stereo not given in full) | 14.2 | –
CC1CCN=C(N)S1 (stereo not given) | -14.5 | –
N[C@@H](Cc1c[nH]c2ccccc12)C(=O)O | 1.73 | –

Source: PubChem BioAssay (NCATS)
